Source: PubChem BioAssay (EPA / NIEHS)
Activity calls are given as the source filed them. Rule for the calls: active = hit-call score of the fitted dose curve at least 0.9, where 1 is the maximum; inactive = score below 0.9.

How the values were obtained:
[1] = target: Transcription factor E2F1 (Homo sapiens) (UniProt Q01094); experiment: ATG_E2F_CIS: Attagene CIS-FACTORIAL HepG2 Assay for human E2F Transcription Factor 1 (AID 2282935); settings: HepG2 Attagene cis-reporter, E2F reporter RNA transcripts; actives raise or lower the signal
How it was run: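 Endogenous E2F1 activity read through cis-promoter reporter units transfected into HepG2. After 24 h compound treatment, reporter mRNA measured by RT-PCR, HpaI digestion and capillary electrophoresis. Bidirectional fit versus DMSO.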

[2] = ATG_E_Box_CIS: Attagene CIS-FACTORIAL HepG2 Assay for human Enhancer Box (E-box) (AID 2282936); settings: HepG2 E-box cis-reporter transcription, actives raise or lower the signal
How it was run: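 HepG2 cells transiently transfected with multiplexed cis-element reporter units, dosed 24 h; reporter mRNA quantified by RT-PCR, 6-FAM labelling, HpaI digestion and capillary electrophoresis. E-box (USF1) signal fitted bidirectionally vs DMSO.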

[3] = ATG_M_61_CIS: Attagene CIS-FACTORIAL HepG2 Assay for M61 Transcription Factor (Internal Marker) (AID 2282937); settings: HepG2 Attagene CIS-FACTORIAL M61 internal marker reporter; actives raise or lower the signal
How it was run: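 HepG2 cells transiently transfected with cis-element-driven multiple reporter transcription units, dosed for 24 h. Reporter mRNA measured by RT-PCR, 6-FAM primer-extension labelling, HpaI digestion and capillary electrophoresis; bidirectional fit versus DMSO baseline.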

[4] = ATG_EGR_CIS: Attagene CIS-FACTORIAL HepG2 Assay for human Early Growth Response 1 (EGR1) (AID 2282938); settings: HepG2 Attagene CIS-FACTORIAL EGR reporter mRNA; actives raise or lower the signal
How it was run: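 HepG2 cells transiently transfected with cis-promoter-driven multiplexed reporter transcription units; reporter mRNA measured 24 h after compound dosing by RT-PCR, 6-FAM primer extension, HpaI digestion and capillary electrophoresis. Bidirectional fit versus DMSO baseline.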

[5] = ATG_M_19_CIS: Attagene CIS-FACTORIAL HepG2 Assay for M19 Transcription Factor (Internal Marker) (AID 2282939); settings: HepG2 Attagene CIS-FACTORIAL M19 internal marker reporter; actives raise or lower the signal
How it was run: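 In this multiplexed cell assay, transiently transfected HepG2 reporter units report endogenous transcription-factor activity; after 24 hours of treatment, labelled reporter cDNA fragments are quantified by capillary electrophoresis and fitted bidirectionally against DMSO.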

[6] = ATG_ERE_CIS: Attagene CIS-FACTORIAL HepG2 Assay for Estrogen Response Element (ERE) (AID 2282940); settings: HepG2 ERE cis-reporter, Attagene RNA transcript; actives raise or lower the signal
How it was run: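 Measuring endogenous transcription factor output, the assay doses transfected HepG2 cells for 24 hours and quantifies reporter transcripts by fluorescent RT-PCR and capillary electrophoresis, with DMSO as baseline.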

[7] = ATG_Ets_CIS: Attagene CIS-FACTORIAL HepG2 Assay for human Erythroblast Transformation Specific (ETS) (AID 2282941); settings: HepG2 ETS cis-reporter transcription, actives raise or lower the signal
How it was run: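 HepG2 cells transfected with multiple cis-regulated reporter units measuring endogenous ETS-driven transcription, 24 h after dosing. Reporter mRNA quantified by RT-PCR with capillary electrophoresis; bidirectional fit relative to DMSO.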

[8] = target: Hepatocyte nuclear factor 3-beta (Homo sapiens) (UniProt Q9Y261); experiment: ATG_FoxA2_CIS: Attagene CIS-FACTORIAL HepG2 Assay for human Forkhead box A2 (FOXA2) (AID 2282942); settings: HepG2 cis-reporter transcription factor activity, 24 h; actives raise or lower the signal
How it was run: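 HepG2 cells transiently transfected with multiple cis-regulated reporter transcription units, dosed for 24 h. Reporter mRNA measured by RT-PCR, 6-FAM labelling, HpaI digestion and capillary electrophoresis; bidirectional fitting against DMSO baseline.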

[9] = ATG_FoxO_CIS: Attagene CIS-FACTORIAL HepG2 Assay for human Forkhead box O (FoxO) (AID 2282943); settings: HepG2 Attagene cis-reporter, FoxO element, mRNA; actives raise or lower the signal
How it was run: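 HepG2 cells transiently transfected with cis-element-driven reporter units report endogenous FoxO activity. After 24 h chemical exposure, reporter mRNA quantified by RT-PCR, fluorescent labeling, HpaI digestion and capillary electrophoresis; bidirectional fit versus DMSO.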

[10] = ATG_GATA_CIS: Attagene CIS-FACTORIAL HepG2 Assay for human GATA Binding Protein (AID 2282944); settings: HepG2 GATA cis-element reporter, Attagene multiplex mRNA; actives raise or lower the signal
How it was run: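 Measures endogenous transcription factor-driven reporter mRNA in HepG2 cells transiently carrying cis-regulated constructs. 24 h dosing; RNA via oligo(dT) reverse transcription, PCR, HpaI digestion, capillary electrophoresis; fitted relative to DMSO.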

[11] = ATG_GLI_CIS: Attagene CIS-FACTORIAL HepG2 Assay for human Zinc Finger Protein GLI1 (AID 2282945); settings: HepG2, Attagene cis-factorial reporter mRNA, GLI element; actives raise or lower the signal
How it was run: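 Transiently transfected HepG2 cells report endogenous transcription factor activity via cis-element-driven reporter units. After 24 h compound exposure, reporter mRNA was measured by RT-PCR with capillary electrophoresis; bidirectional fitting against DMSO baseline.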

[12] = target: Bile acid receptor (Homo sapiens) (UniProt Q96RI1); experiment: ATG_IR1_CIS: Attagene CIS-FACTORIAL HepG2 Assay for human Nuclear Receptor Subfamily 1 Group H Member 4 (NR1H4), IR1 submotif (AID 2282946); settings: IR1 reporter transcription, actives raise or lower the signal
How it was run: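 HepG2 cells transiently transfected with multiple cis-promoter-driven reporter units to measure endogenous transcription factor activity; 24 h exposure. Reporter mRNA read by RT-PCR, FAM labelling, HpaI digestion and capillary electrophoresis. Bidirectional fit versus DMSO.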

[13] = ATG_GRE_CIS: Attagene CIS-FACTORIAL HepG2 Assay for human Glucocorticoid Response Elements (GRE) (AID 2282947); settings: HepG2 GRE cis-reporter, Attagene multiplex mRNA; actives raise or lower the signal
How it was run: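 Transiently transfected HepG2 cells carrying GRE cis-reporter units (endogenous TF activity) dosed 24 h; reporter mRNA quantified by RT-PCR, 6-FAM labelling, HpaI digestion and capillary electrophoresis. Bidirectional fit versus DMSO baseline.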

[14] = ATG_ISRE_CIS: Attagene CIS-FACTORIAL HepG2 Assay for human Interferon Regulatory Factor 1 (IRF1) binding to an Interferon-Stimulated Response Element (ISRE) (AID 2282948); settings: HepG2 ISRE cis-reporter (Attagene), mRNA transcription readout; actives raise or lower the signal
How it was run: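 Transiently transfected HepG2 cells carrying cis-element reporter units, dosed 24 hours. Reporter mRNA quantified by RT-PCR, fluorescent primer extension, HpaI digestion and capillary electrophoresis. Bidirectional fitting relative to DMSO.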

[15] = ATG_M_32_CIS: Attagene CIS-FACTORIAL HepG2 Assay for M32 Transcription Factor (Internal Marker) (AID 2282949); settings: HepG2 Attagene cis-factorial M32 reporter, mRNA; actives raise or lower the signal;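 note: background control marker of the multiplexed CIS panel rather than a real target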
How it was run: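 HepG2 cells transiently transfected with multiplexed cis-regulated reporter units, dosed 24 h. Reporter mRNA quantified by RT-PCR, 6-FAM labelling, HpaI digestion and capillary electrophoresis; bidirectional fit vs DMSO.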

[16] = ATG_M_06_CIS: Attagene CIS-FACTORIAL HepG2 Assay for M06 Transcription Factor (Internal Marker) (AID 2282950); settings: HepG2 Attagene CIS-FACTORIAL M06 internal marker reporter; actives raise or lower the signal
How it was run: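 One of many multiplexed endpoints: HepG2 reporter mRNA after 24 h dosing, detected by RT-PCR and capillary electrophoresis fluorescence; gain or loss of signal analysed against DMSO.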

[17] = target: Hypoxia-inducible factor 1-alpha (Homo sapiens) (UniProt Q16665); experiment: ATG_HIF1a_CIS: Attagene CIS-FACTORIAL HepG2 Assay for human Hypoxia Inducible Factor 1 (HIF1A) (AID 2282951); settings: HepG2 Attagene cis-factorial HIF1a reporter transcription; actives raise or lower the signal
How it was run: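 HepG2 cells transiently transfected with multiplexed cis-promoter reporter units; reporter mRNA read 24 h after dosing by RT-PCR, 6-FAM primer-extension labelling, HpaI digestion and capillary electrophoresis. Bidirectional fit versus DMSO baseline.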

[18] = target: Hepatocyte nuclear factor 6 (Homo sapiens) (UniProt Q9UBC0); experiment: ATG_HNF6_CIS: Attagene CIS-FACTORIAL HepG2 Assay for human Hepatocyte Nuclear Factor 6 (HNF6) (AID 2282952); settings: HepG2 Attagene cis-factorial HNF6 reporter transcription; actives raise or lower the signal
How it was run: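 HepG2, transient MRTU transfection (cis promoters); 24 h chemical exposure; total RNA → oligo(dT) RT → PCR → 6-FAM labelling → HpaI cut → CE; bidirectional fit vs DMSO.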

[19] = target: Heat shock factor protein 1 (Homo sapiens) (UniProt Q00613); experiment: ATG_HSE_CIS: Attagene CIS-FACTORIAL HepG2 Assay for human Heat Shock Transcription Factor 1 (HSE) (AID 2282953); settings: HepG2 HSE cis-reporter, Attagene RNA transcription; actives raise or lower the signal
How it was run: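 Using HepG2 with transfected cis-driven reporter constructs, compound effects on endogenous factor activity are scored as reporter mRNA change at 24 h. Detection: RT-PCR, HpaI digestion, capillary electrophoresis; bidirectional fitting to DMSO.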

[20] = ATG_MRE_CIS: Attagene CIS-FACTORIAL HepG2 Assay for human Metal Responsive Element (MRE) (AID 2282954); settings: HepG2 MRE cis-reporter transcription, Attagene multiplex; actives raise or lower the signal
How it was run: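 HepG2 cells transiently transfected with cis-element-driven reporter units; mRNA measured 24 h after dosing. Reporter transcripts quantified by RT-PCR, FAM labelling, HpaI digestion and capillary electrophoresis; bidirectional fit versus DMSO.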

Measured: AC50

Heat shock factor protein 1 (Homo sapiens), sequence (Q00613 whole entry, looked up): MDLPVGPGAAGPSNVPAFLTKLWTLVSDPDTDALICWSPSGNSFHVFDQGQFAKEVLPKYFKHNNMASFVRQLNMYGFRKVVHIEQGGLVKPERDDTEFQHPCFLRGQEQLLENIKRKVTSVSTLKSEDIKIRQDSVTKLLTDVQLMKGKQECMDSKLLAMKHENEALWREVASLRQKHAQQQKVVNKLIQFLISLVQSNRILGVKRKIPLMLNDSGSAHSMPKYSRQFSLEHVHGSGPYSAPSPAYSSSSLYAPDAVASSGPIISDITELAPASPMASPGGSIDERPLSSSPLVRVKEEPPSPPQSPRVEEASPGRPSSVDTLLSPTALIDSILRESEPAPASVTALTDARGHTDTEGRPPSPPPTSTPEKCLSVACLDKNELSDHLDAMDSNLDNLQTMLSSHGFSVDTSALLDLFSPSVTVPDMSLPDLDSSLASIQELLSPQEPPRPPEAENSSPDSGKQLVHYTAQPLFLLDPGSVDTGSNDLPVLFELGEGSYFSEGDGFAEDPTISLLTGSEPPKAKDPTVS
Bile acid receptor (Homo sapiens), sequence (Q96RI1 whole entry, looked up): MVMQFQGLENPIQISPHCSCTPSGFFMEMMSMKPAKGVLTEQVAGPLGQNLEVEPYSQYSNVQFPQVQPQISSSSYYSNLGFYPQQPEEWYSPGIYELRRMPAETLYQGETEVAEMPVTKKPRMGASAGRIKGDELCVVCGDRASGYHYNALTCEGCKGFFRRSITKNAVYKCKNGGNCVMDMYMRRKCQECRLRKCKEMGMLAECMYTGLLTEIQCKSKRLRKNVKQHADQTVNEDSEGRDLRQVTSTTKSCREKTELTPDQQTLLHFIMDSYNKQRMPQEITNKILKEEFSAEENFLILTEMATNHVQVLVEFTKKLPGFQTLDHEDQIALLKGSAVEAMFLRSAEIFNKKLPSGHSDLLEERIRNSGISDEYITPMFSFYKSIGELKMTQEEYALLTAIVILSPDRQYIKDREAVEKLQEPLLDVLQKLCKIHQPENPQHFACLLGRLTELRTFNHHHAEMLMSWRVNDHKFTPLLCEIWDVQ
Hypoxia-inducible factor 1-alpha (Homo sapiens), sequence (Q16665 whole entry, looked up): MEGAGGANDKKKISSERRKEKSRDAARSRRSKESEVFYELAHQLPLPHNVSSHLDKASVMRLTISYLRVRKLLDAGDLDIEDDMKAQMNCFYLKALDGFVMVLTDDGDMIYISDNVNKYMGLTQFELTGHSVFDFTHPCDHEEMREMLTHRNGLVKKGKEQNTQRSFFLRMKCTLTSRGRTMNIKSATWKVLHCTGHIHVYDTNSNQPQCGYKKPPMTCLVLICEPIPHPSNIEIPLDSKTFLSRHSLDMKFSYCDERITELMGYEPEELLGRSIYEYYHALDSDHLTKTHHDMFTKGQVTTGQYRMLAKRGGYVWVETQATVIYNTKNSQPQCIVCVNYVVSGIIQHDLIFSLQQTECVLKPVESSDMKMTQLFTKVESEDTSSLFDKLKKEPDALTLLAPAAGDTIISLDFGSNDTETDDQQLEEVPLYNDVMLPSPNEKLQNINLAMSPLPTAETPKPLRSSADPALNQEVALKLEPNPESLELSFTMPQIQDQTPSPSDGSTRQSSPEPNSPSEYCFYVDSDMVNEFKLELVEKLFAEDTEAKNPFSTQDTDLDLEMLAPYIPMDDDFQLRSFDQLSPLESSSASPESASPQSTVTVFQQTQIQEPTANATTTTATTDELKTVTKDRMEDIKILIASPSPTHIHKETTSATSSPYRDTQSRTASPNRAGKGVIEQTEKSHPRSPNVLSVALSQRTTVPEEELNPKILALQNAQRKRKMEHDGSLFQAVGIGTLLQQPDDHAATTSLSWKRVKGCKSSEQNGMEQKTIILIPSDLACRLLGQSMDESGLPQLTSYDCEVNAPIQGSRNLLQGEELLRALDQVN
Hepatocyte nuclear factor 6 (Homo sapiens), sequence (Q9UBC0 whole entry, looked up): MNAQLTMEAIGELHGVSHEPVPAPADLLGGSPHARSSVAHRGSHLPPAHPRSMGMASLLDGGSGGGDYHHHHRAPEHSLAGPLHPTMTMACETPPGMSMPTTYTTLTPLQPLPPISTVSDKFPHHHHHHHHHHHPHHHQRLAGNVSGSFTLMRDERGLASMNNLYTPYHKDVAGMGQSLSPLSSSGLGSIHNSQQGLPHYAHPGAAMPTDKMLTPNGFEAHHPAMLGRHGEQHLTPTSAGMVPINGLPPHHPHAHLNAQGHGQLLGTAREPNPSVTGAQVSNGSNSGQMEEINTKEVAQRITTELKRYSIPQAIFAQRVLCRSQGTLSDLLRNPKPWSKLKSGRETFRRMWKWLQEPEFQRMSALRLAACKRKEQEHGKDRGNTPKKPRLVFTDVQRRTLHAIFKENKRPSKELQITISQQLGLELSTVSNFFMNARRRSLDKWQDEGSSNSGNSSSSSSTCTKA
Transcription factor E2F1 (Homo sapiens), sequence (Q01094 whole entry, looked up): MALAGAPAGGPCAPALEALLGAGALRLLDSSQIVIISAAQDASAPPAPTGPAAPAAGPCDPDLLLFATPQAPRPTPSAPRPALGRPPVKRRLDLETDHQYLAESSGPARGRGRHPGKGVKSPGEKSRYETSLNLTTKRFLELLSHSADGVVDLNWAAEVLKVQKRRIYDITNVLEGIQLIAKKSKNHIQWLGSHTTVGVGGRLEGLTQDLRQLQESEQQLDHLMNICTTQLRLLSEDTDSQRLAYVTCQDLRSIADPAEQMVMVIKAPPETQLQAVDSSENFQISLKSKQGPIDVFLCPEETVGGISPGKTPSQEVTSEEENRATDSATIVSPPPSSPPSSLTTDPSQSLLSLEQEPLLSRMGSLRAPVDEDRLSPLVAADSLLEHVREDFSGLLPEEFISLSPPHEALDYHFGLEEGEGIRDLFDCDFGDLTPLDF
Hepatocyte nuclear factor 3-beta (Homo sapiens), sequence (Q9Y261 whole entry, looked up): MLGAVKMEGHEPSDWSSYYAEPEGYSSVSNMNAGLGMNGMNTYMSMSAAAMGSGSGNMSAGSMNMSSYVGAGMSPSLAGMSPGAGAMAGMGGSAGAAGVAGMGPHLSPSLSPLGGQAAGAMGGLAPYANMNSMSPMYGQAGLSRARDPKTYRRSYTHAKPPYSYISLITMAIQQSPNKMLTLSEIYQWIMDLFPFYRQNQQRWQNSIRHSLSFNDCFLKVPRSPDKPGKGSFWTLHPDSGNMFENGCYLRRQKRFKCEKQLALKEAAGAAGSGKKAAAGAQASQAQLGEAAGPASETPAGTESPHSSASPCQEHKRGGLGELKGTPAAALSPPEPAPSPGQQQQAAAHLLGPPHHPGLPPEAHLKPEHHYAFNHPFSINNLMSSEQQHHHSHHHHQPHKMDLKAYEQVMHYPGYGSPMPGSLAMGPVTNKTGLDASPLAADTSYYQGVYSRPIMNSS

O=C1C=CC(=O)N1c1ccccc1
inactive: all assays above

CCC(Cc1c(I)cc(I)c(N)c1I)C(=O)O (stereo not given)
active: [6] 4.54 µM | [14] 88.5 µM
inactive: all other assays above

CCCCCCCCCc1ccc(OCCO)cc1
inactive: [1] | [3] | [4] | [6] | [10] | [12] | [16] | [18]
active: [2] 23.1 µM | [5] 25.2 µM | [7] 22.9 µM | [8] 21.9 µM | [9] 13.3 µM | [11] 21.4 µM | [13] 19.2 µM | [14] 18.7 µM | [15] 21.7 µM | [17] 13.3 µM | [19] 16.8 µM | [20] 13.3 µM

CC(=O)C=O
inactive: all assays above

C#CC(O)CCC (stereo not given)
inactive: all assays above

O=S(=O)(Cl)C(F)(F)C(F)(F)C(F)(F)C(F)(F)C(F)(F)C(F)(F)C(F)(F)C(F)(F)F
active: [6] 29.4 µM
inactive: all other assays above

CC(C)OC=O
inactive: all assays above

N#CCCOCCC#N
inactive: all assays above

O=c1cccc[nH]1
inactive: all assays above

FC(F)(F)C(F)(F)C(F)(F)C(F)(F)C(F)(F)C(F)(F)CC[Si](Cl)(Cl)Cl
not listed: [17]
inactive: all other assays above

Cc1ccc(S(=O)(=O)C(I)I)cc1
inactive: [1] | [3] | [4] | [5] | [6] | [15] | [16]
active: [2] 24.3 µM | [7] 8.59 µM | [8] 43.7 µM | [9] 5.14 µM | [10] 8.85 µM | [11] 6.16 µM | [12] 42.7 µM | [13] 3.45 µM | [14] 4.8 µM | [18] 33.4 µM | [19] 10.4 µM | [20] 8.81 µM

C[Si](C)O[Si](C)C
not listed: [17]
inactive: all other assays above

CCOC(=O)CCC(C)=O
not listed: [16]
inactive: all other assays above

OCC(O)CC(F)(F)C(F)(F)C(F)(F)C(F)(F)C(F)(F)C(F)(F)C(F)(F)C(F)(F)F (stereo not given)
active: [7] 9.97 µM
not listed: [18]
inactive: all other assays above
